Assay outcomes from PubChem.
HT1080 IDH1KD tx: kills HT-1080 cells with IDH1 knockdown. hit rate 2% among 360,000. HT-1080 IDH1 knockdown viability, ATP luminescence, 48 h. Potency, µM (series often up to 46.1 µM), inactives show at the top dose activity, negative = toxicity, most hits filed as cytotoxic;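 further: 0% = DMSO wells and -100% = cell-free medium wells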
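Using the IDH1-knockdown HT-1080 line run in the same batch and compound series as the NT line, viability after 48 h at 37 °C was determined by CellTiter-Glo luminescence and expressed as % activity.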
KB-3-1 tox: KB-3-1 parental cell cytotoxicity; KB-3-1 viability, CellTiter-Glo ATP luminescence, 72 h; Potency, µM (titrated, usually from 46.1 µM), actives largely listed as cytotoxic; hit rate 1.4% among 400,000; AID 1347075; further: nearly all actives have a fitted effect of over 60% in size
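Parental KB-3-1 viability, qHTS format: 72 h compound exposure, 37 °C; CellTiter-Glo; media-only wells and DMSO plates as controls; concentration-effect fits on corrected data.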
KB-V1 MDR tox: KB-V1 MDR subline cytotoxicity | KB-V1 MDR cells viability, CellTiter-Glo, 72 h | Potency, µM (doses to about 46.1 µM), actives largely listed as cytotoxic | hit rate 3.4% among 400,000 | AID 1347076; further: nearly all actives have a fitted effect of over 60% in size
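In this primary screen, KB-V1 cells overexpressing P-gp are incubated with library compounds (lowest to highest concentration) for 72 h at 37 degrees C before a luminescent ATP viability read.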
HT1080NT lethal: kills 2HG-producing HT-1080-NT fibrosarcoma cells; HT-1080-NT fibrosarcoma viability, CellTiter-Glo ATP luminescence, 48 h; Potency, µM (series often up to 46.1 µM), without a hit: at the highest dose activity, negative = less viability, usual class: cytotoxic; hit rate 1.6% among 360,000;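 further: NT is the 2HG producing partner of a matched IDH1 knockdown line; 0% = DMSO-treated cells and -100% = media-only wells without cells; nearly all actives have a fitted effect of over 55% in size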
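Fibrosarcoma NT cells, 750 per well in 5% FBS RPMI, were exposed to compound for 48 hours. Viability: CellTiter-Glo luminescence.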
* hit, by the source's call; i = inactive; ? = inconclusive; . = not tested or not shown. A selection: hits, their analogues and other compounds. The true share with any hit is near 5.7%. The call rests on the fitted dose curve; in most records, active means well fitted curve in the direction sought with a large enough effect; inconclusive means small, poorly fitted or top-dose-only effect, or another doubt; inactive means no such curve, though single readings can be large; an effect the other way counts as inactive or inconclusive. Unless noted, on the % scale 0 is the no-effect control and ±100 the full control effect; potency means the concentration at half of the fitted maximal effect.

SMILES	HT1080 IDH1KD tx	KB-3-1 tox	KB-V1 MDR tox	HT1080NT lethal
C=CCNC(=S)N/N=C/c1ccc(C)c([N+](=O)[O-])c1	-3%	i	i	-2%
Cn1c2c(c(=O)n(C)c1=O)C(c1cc(Br)ccc1F)CC(=O)N2 (configuration not stated)	.	i	i	.
COc1cccc(/C=N\n2c(C)nnc2C)c1OC	4%	i	i	4%
CCOC(=O)c1cc(-c2ccccc2)sc1NC(=O)C(C)Sc1nnc(N)s1 (configuration not stated)	0%	?	2.1µM*	-2%
CS(=O)(=O)c1ncc(Cl)c(C(=O)Nc2ccc3ccccc3c2)n1	2.9µM*	i	i	9.2µM*
Cn1c(=O)oc2cc(S(=O)(=O)NC(Cc3ccccc3)C(=O)NCc3ccccc3Cl)ccc21 (configuration not stated)	.	i	i	.
Cc1cc2cc(C#N)c(N3CCN(S(C)(=O)=O)CC3)nc2cc1C	-3%	i	18µM*	2%
CCN(CC)S(=O)(=O)c1ccc(C)c(NC(=S)N2CCN(Cc3ccc4c(c3)OCO4)CC2)c1	21µM*	23µM*	?	?
O=C(NCC1CCCO1)c1ccccc1NS(=O)(=O)c1cccc([N+](=O)[O-])c1 (configuration not stated)	-6%	i	i	-7%
CC1(C)N=C(N)N=C(N)N1c1ccc(OCC(=O)Nc2ccccc2)c(Cl)c1	0.37µM*	?	?	0.73µM*
CC(C)(C)C(=O)OCc1cc(=O)n2nc(C3CCCCC3)sc2n1	.	i	i	.
CC(C)(C)C(=O)OCCNc1nc(-c2cccs2)nc2ccccc12	-27%	.	.	-22%
CN(Cc1ccccc1)C(=O)C1CCN(S(=O)(=O)c2ccc3c(c2)oc(=O)n3C)CC1	.	i	i	.
COC(=O)c1c(-c2ccccc2)csc1NC(=O)CSc1ncnc2sc(C)c(C)c12	3%	i	12µM*	1%
O=C(Cc1ccccc1Cl)NO	20%	.	.	15%
CC(C)(C)c1ccc(C(=O)N2CCN(Cc3cc(=O)n4nc(-c5ccccc5F)sc4n3)CC2)cc1	.	i	i	.
O=C(NC(c1ccc(F)cc1)c1ccc2ccccc2n1)C1CCN(Cc2cccc(C(F)(F)F)c2)CC1 (configuration not stated)	5.8µM*	?	?	6.5µM*
CC(C)(C)c1ccc(SCCc2cccnc2)cc1	8%	i	i	2%
Cc1ccc(S(=O)(=O)c2nc(Nc3ccccc3N3CCOCC3)sc2Cl)cc1	7%	i	10µM*	20%
COc1cc2ccccc2cc1C(=O)Nc1ccc(Cc2ccncc2)cc1	?	18µM*	9.2µM*	-30%
C=CCSc1cc(C)nc2c(-c3ccccc3)c(C)nn12	?	?	7.3µM*	?
CN(C)CCCN(C(=O)CCc1ccccc1)c1nc2c(F)cccc2s1	-14%	i	i	-10%
COC(CN(C(=O)CCl)C(C(=O)NC1CCCCC1)c1ccccc1C)OC (configuration not stated)	?	?	?	18µM*
COc1ccc(NC(=S)NC(=O)c2ccccc2)cn1	5%	i	i	18%
O=C(/C=C/c1cccc([N+](=O)[O-])c1)c1ccc([N+](=O)[O-])o1	5.8µM*	?	i	5.8µM*
SMILES	HT1080 IDH1KD tx	KB-3-1 tox	KB-V1 MDR tox	HT1080NT lethal
COc1ccc(CC(=O)N2CCc3cc(OC)c(OC)cc3C2COc2ccc(F)cc2)cc1 (configuration not stated)	.	i	7.3µM*	.
Cc1cc(C(=O)NNc2ccc(Cl)cc2)no1	2.6µM*	?	i	2.3µM*
Cc1ccc(S(=O)(=O)N2CCN(c3nc(-n4ccnn4)nc4ccccc34)CC2)cc1	12%	.	.	20%
Cn1c(=O)[nH]c(=O)c2c1nc(N1CCCC1)n2CCCSc1nnnn1-c1ccccc1	0%	i	6.5µM*	-2%
Cc1nn(C)c(C)c1N1C(=O)c2cccc3c(Br)ccc(c23)C1=O	?	?	i	23µM*
N#C/C(=C(/O)COc1ccc(Cl)cc1)c1nc2ccccc2s1	-6%	?	13µM*	-9%
CCOC(=O)Cc1csc(NC(=O)c2cc(C)c(C)s2)n1	7%	?	18µM*	27%
COc1cccc(NC(=O)CN(C)C(=O)c2cccnc2Nc2cccc(C(F)(F)F)c2)c1	16µM*	?	?	?
COc1ccccc1NC(=O)Nc1nc(C(N)C(C)C)cs1 (configuration not stated)	?	i	i	?
O=C(NCCCN1CCOCC1)c1cccc(S(=O)(=O)N2CCN(c3ccccc3)CC2)c1	-7%	i	i	-6%
COc1ccc(/C=N/OCC(=O)NC(c2ccccc2)c2ccccc2)cc1OC	-14%	?	2.3µM*	-7%
COc1ccc2c(CN(C)Cc3ccccc3)cc(=O)oc2c1	1%	i	i	10%
Cc1cc(C)nc(N2CCC(C(=O)N3CCN(c4cc(Cl)ccc4C)CC3)CC2)n1	?	?	4.1µM*	?
N#Cc1ccc(S(=O)(=O)N2CCN(c3nc(-c4cccs4)nc4ccccc34)CC2)cc1	.	?	i	.
Cc1ccccc1OCC(=O)Nc1ccc(C)c(S(=O)(=O)N2CCCCCC2)c1	3%	i	12µM*	1%
CCn1c(-c2cc(OC)c(OC)c(OC)c2)n[nH]c1=S	7%	i	10µM*	9%
COc1ccc(N2C(=O)CC2(/C=C/c2ccccc2OC)C(=O)NC2CCCC2)cc1 (configuration not stated)	0%	?	3.7µM*	0%
O=C(Nc1ccccc1F)c1ccc2c(Cl)c3c(nc2c1)CCC3	.	?	i	.
Cc1cc(C)c(C(=O)COC(=O)c2cccc(S(=O)(=O)NCc3ccccc3)c2)cc1C	-2%	i	18µM*	-10%
COc1cccc(C2CC(=O)Nc3cc4c(cc32)CCC4)c1 (configuration not stated)	26µM*	7.3µM*	5.8µM*	23µM*
COc1ccc(-c2cc(C#N)nc(Oc3ccc(Cl)cc3)n2)cc1	-1%	i	i	6%
C=CCn1c(SCC(=O)c2cc(C)n(C(C)COC)c2C)nc2sc(C)c(C)c2c1=O (configuration not stated)	?	i	8.2µM*	-28%
Cc1ccn2c(NC3CCCC3)c(-c3ccncc3)nc2c1	6%	i	i	9%
